Screening data: PubChem, National Center for Advancing Translational Sciences (NCATS)
NPC1 prom act = NPC1 promoter activation; Potency, µM (doses to about 9.22 µM), most hits filed as activators; Huh7 NPC1 promoter luciferase reporter, 24 h; 320,000 compounds, 2.4% hits; AID 485313; further: nearly all actives have a fitted effect of over 60% in size
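NPC1 promoter–luciferase Huh7 cells; 24 h compound; luminescence.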
SMN2 splice enh = SMN2 splice variant enhancement; HEK293 SMN2-luciferase splicing reporter, luminescence, 30-36 h; Potency, µM (series often up to 46.1 µM), actives largely listed as activators; 210,000 compounds, 2.8% hits; further: nearly all actives have a fitted effect of over 55% in size
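HEK293 cells carry an SMN2 […]–luciferase reporter in which exon 7 inclusion puts luciferase in frame. Cells were plated 10-12 h before compound addition, then incubated 30-36 h at 37C. ONE-Glo luminescence was read; sodium butyrate at 4.5 mM final served as control.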
Rab9 prom act = activators of Rab9 promoter; Potency, µM (series often up to 9.22 µM), hits mostly activators; AID 485297; 320,000 compounds, 2.8% hits; Huh7 Rab9 promoter-luciferase reporter, luminescence, 24 h; further: nearly all actives have a fitted effect of over 60% in size
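Luminescence read-out: Huh7 cells stably expressing Rab9-luciferase, treated 24 h with compound at 37 °C, then lysed with luciferase reagent for 10 min at ambient before reading.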
ELG1 genotox = inducers of genotoxicity in HEK293T ELG1-luciferase cells; HEK293T ELG1-luciferase reporter, luminescence, 16 h; Potency, µM (series often up to 46 µM), usual class: activators; 330,000 compounds, 1.3% hits; AID 504466; further: nearly all actives have a fitted effect of over 60% in size
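After overnight (16 hr) compound treatment at 37 °C, ELG1-luciferase HEK293T cells were lysed with ONE-Glo; luminescence quantified 30 min later at room temperature.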
FLuc counter = counter-screen for miR-21 project: firefly luciferase inhibitors or activators. AID 588342. Potency, µM (titrated, usually from 57.5 µM), usual class: inhibitors. purified FLuc, Km substrates, luminescence inhibition. 360,000 compounds, 6.9% hits. P08659; further: nearly all actives have a fitted effect of over 55% in size
Target sequence (P08659 whole entry, looked up): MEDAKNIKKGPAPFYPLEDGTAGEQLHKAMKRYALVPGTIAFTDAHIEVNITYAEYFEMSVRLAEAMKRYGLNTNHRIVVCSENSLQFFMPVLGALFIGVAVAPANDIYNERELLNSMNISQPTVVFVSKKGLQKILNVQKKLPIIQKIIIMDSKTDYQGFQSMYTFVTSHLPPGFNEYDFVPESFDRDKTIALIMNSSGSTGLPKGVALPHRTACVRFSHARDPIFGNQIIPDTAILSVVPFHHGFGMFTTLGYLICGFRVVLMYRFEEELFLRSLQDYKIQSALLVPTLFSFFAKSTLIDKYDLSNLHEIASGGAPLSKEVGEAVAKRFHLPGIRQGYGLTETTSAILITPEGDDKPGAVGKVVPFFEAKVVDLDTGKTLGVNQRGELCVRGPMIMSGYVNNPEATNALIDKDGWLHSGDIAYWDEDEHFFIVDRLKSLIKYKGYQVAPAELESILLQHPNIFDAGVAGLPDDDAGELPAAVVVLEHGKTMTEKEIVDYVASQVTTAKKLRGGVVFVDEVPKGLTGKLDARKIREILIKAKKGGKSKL
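Purified P. pyralis luciferase (10nM final) with 10uM D-luciferin and 10uM ATP (Km levels) in 50mM Tris acetate pH 7.5, 10mM Mg acetate, 0.01% Tween-20, 0.05% BSA; qHTS 6-point titration, ~60 µM downward; luminescence read.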
ELG1 DNA repair = inhibitors of ELG1-dependent DNA repair in HEK293T cells | HEK293T ELG1-luciferase reporter, luminescence, 16 h; DNA damage induced by 5-fluorouridine | 330,000 compounds, 2.3% hits | AID 504467 | Potency, µM (top dose mostly 46.1 µM), hits mostly inhibitors; further: nearly all actives have a fitted effect of over 55% in size
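Overnight (16 hr) co-exposure of 2,000 cells/well to 5-fluorouridine and compound at 37 °C preceded detection. Luciferase was quantified via ONE-Glo luminescence; loss of signal denotes inhibition.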
A number is an active result; – = inactive; ? = inconclusive; · = no result given; [ ] = dose if it differs, or a comment. Compounds with a hit are over-represented: about 9.2% of the library has one in this group of screens. The call rests on the fitted dose curve; in most records, active means well fitted curve in the direction sought with a large enough effect; inconclusive means small, poorly fitted or top-dose-only effect, or another doubt; inactive means no such curve, though single readings can be large; an effect the other way counts as inactive or inconclusive.

SMILES | NPC1 prom act | SMN2 splice enh | Rab9 prom act | ELG1 genotox | FLuc counter | ELG1 DNA repair
Cc1cc(C)n(-c2nc(C)c(C)c(=O)n2CC(=O)Nc2ccc(Cl)c(Cl)c2)n1 | · | · | · | · | – | ·
Cc1ccc(NC(=O)C2CCN(c3nc4ccccc4[nH]3)CC2)c(C)c1 | · | · | · | · | – | ·
O=S(=O)(Nc1cc(Sc2cccc3cccnc23)c(O)c2ccccc12)c1ccc(F)cc1 | – | – | – | – | ? | 9.2µM
CCOC(=O)c1ccc(N2C(=O)c3n[nH]c(C)c3C2c2ccccc2OC)cc1 (centres undefined) | · | – | · | · | ? | ·
CCC1S/C(=N/C(=O)NC2CCCCC2)NC1=O (centres undefined) | ? | 11µM | ? | ? | ? | ?
CC1CCN(c2nc3ccc(C(=O)O)cc3s2)CC1 | – | – | – | – | 0.21µM | ?
Cc1cccc(-c2noc(CCC(=O)NCCc3ccccc3)n2)c1 | – | · | – | – | – | –
CN1CCN(c2ccc(NC(=O)c3sc4ccccc4c3Cl)cc2)CC1 | 2.5µM | – | 1µM | ? | 1.9µM | ?
COCCNC(=O)c1sc2ncccc2c1-n1c(C)ccc1C | · | · | · | · | – | ·
COc1cccc(C(=O)NC2CC3CCCC(C2)N3CC(=O)Nc2ccccc2C(F)(F)F)c1 (centres undefined) | – | · | – | – | – | ?
COc1ccc(NC(=O)n2ncc3c(C)cccc32)cc1 | 0.0891µM | · | 0.1µM | ? | 3.01µM | ?
COc1ccc(C(=O)Nc2ccc(Cl)c(S(=O)(=O)N3CCOCC3)c2)cc1 | · | · | · | – | · | 9.2µM
O=c1c2c(-c3ccccc3)csc2nc2n1CCC2 | – | – | – | – | – | –
CCOC(=O)CC(=O)CSc1ncnc2c1nnn2-c1ccc(F)cc1 | – | – | – | – | ? | –
CCCSCCCNC(=O)CN1C(=O)COc2ccc(S(=O)(=O)N3CCC(C)CC3)cc21 | · | – | · | · | – | ·
CCCC(=O)NC(=S)Nc1sc2c(c1C(N)=O)CCC2 | – | ? | – | – | 4.3µM | ?
N#Cc1ccsc1NC(=O)COc1ccc(-c2nnco2)cc1 | ? | ? | ? | ? | 15µM | ?
Cc1c(CC(=O)O)c(=O)oc2cc3oc4c(c3cc12)CCCC4 | – | · | – | – | 26.9µM | –
CCCCN(CCCC)CC(O)Cn1cc(/C=C/C(=O)c2ccccc2)c2ccccc21 (centres undefined) | · | – | · | · | – | ·
Cc1cc2nc3c(c(=O)n2[nH]1)CCCC3 | – | – | – | – | – | ?
CCOC(=O)c1c(C)[nH]c(C)c1C(=O)COC(=O)C1CC(=O)N(CCc2ccccc2)C1 (centres undefined) | · | · | · | – | · | –
Cc1c(NC(=O)c2ccccc2)cc(C(C)C)c(O)c1S(=O)(=O)c1ccc(Cl)cc1 | · | · | · | · | – | ·
Cc1ccccc1-c1nc(-c2ccc(Br)o2)no1 | 1.8µM | · | 2.2µM | ? | 3.4µM | ?
O=C(Nc1ncc(Cc2cccc(Cl)c2)s1)C1CCCO1 (centres undefined) | ? | – | ? | – | 19µM | ?
CC(C)C(NC(=O)c1ccco1)C(=O)OCC(=O)c1ccccc1 (centres undefined) | – | · | – | – | 17µM | –
SMILES | NPC1 prom act | SMN2 splice enh | Rab9 prom act | ELG1 genotox | FLuc counter | ELG1 DNA repair
Cc1cc(NC(=O)COc2ccccc2C)ccc1NC(=O)c1cccs1 | – | · | – | – | – | –
Cc1cc2nc(-c3ccc(OCc4ccccc4F)cc3)cc(C(F)(F)F)n2n1 | · | – | · | · | – | ·
Cc1cc(OCc2cn3cccnc3n2)ccc1Cl | ? | 11µM | 2.8µM | 8.2µM | 21µM | ?
Cc1cccc(/C=N\NC(=O)c2ccc(Cl)cc2)c1O | – | · | ? | ? | 1.51µM | ?
COc1ccc(/C=N/NC(=S)SC)cc1OC | – | – | – | – | 11µM | –
CCN(c1ccccc1)S(=O)(=O)c1ccc(Cl)c(NC(=O)CNC(C)c2ccccc2)c1 (centres undefined) | · | · | · | – | · | 15µM
Clc1nc(Nc2ccccc2)nc(Nc2ccccc2)n1 | – | – | – | – | 24µM | –
CCC(C)N(C(=O)Cn1nnc(-c2ccc(F)cc2)n1)C1CCS(=O)(=O)C1 (centres undefined) | – | · | – | – | – | –
O=C1C=C(NCCO)C(=O)c2cnccc21 | · | – | · | · | · | ·
CCOC(=O)c1c(NC(=O)c2ccc(S(=O)(=O)N(CC(C)C)CC(C)C)cc2)sc2c1CCN(CC)C2 | · | · | · | · | – | ·
CC(C)CC(=O)n1nc(-c2ccco2)nc1NCc1ccc(Cl)cc1 | · | – | · | · | – | ·
COc1cc(NC(=O)c2cc(C(C)C)on2)c(OC)cc1Cl | – | – | – | – | – | ?
O=C(Nc1cccc(Cl)c1)c1c(NC(=O)C(F)(F)F)sc2c1CCCC2 | · | – | · | · | 16.9µM | ·
O=C1CC(/C=C/c2ccc(Cl)cc2)=Nc2ccccc2N1 | 2.24µM | · | 1.26µM | ? | 4.26µM | ?
CCOC(=O)CSc1nc(-c2ccc(OC)cc2)ns1 | – | – | – | – | 23.9µM | ?
CCCC(=O)Nc1ccc(-c2nc3ncccc3o2)cc1 | 2.2µM | · | 2µM | ? | 13µM | ?
O=C(CN1C(=O)S/C(=C\C=C\c2ccccc2)C1=O)Nc1ccc(C(=O)O)cc1 | – | · | – | – | 6.01µM | –
CSC1=NC(NCCCO)c2c(sc3c2CC(C)(C)OC3)N1 (centres undefined) | – | – | – | – | – | 21µM
CCCCN(c1ccccc1)c1ncnc2c1cnn2-c1cccc(C)c1 | · | · | · | · | – | ·
CN=Cc1nc(-c2ccccc2)oc1O | 3.5µM | 11µM | 2.5µM | ? | 17µM | ?
CCCCNC(=O)c1cc(-c2ccc(OC)cc2)on1 | 4µM | 14µM | 3.2µM | 8.2µM | 8.5µM | ?
O=c1oc2ccccc2cc1-c1csc(NN=C2CCCC2)n1 | – | –[1.84 µM] | – | – | – | ?
Clc1ccc(CSc2nc3ncccc3[nH]2)cc1 | · | 13µM | · | · | 6µM | ·
Clc1ccc(-n2ncc3c(NCCN4CCOCC4)ncnc32)cc1 | – | – | – | 3.66µM | 6.75µM | ?
Cc1ccccc1N=C1NC(=O)/C(=C/c2cccnc2)S1 | – | · | – | – | – | 20.6µM
COc1ccc(CC(=O)Oc2ccc(C(C)C)cc2)cc1S(=O)(=O)N1CCOCC1 | – | · | – | – | – | –
COc1ccc(CNC(=O)c2ccc(C(C)(C)C)cc2)cc1 | 3.2µM | · | 2.8µM | ? | 3µM | ?
COCc1nnc(NC(=O)c2ccc(OC)cc2OC)s1 | 2.51µM | 11.2µM | 2.51µM | 8.2µM | 8.49µM | ?
COc1ccc(-c2cc(=O)c3c(OC)c(OC)c(OC)c(OC)c3o2)cc1OC | – | – | – | – | – | ?
CCN(C(=O)c1cccs1)c1nnc(-c2ccncc2)s1 | – | – | ? | ? | 13µM | –
